The nature of experiment [1]: NCI Yeast Anticancer Drug Screen. Data for the rad50 strain (AID 155).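 Further: 0% = growth of vehicle-only cultures of the same strain.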 The conditions noted are these: S. cerevisiae rad50 strain growth inhibition, active compounds read high. In outline: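 A DNA repair-deficient yeast mutant serves as the test organism; compound-induced growth inhibition is calculated against vehicle-treated cells.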
Experiment [2] can be described thus: NCI Yeast Anticancer Drug Screen. Data for the mec2-1 strain (AID 157). The conditions noted are these: S. cerevisiae mec2-1 strain, active compounds read high. In outline:
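Growth inhibition is read against vehicle-treated controls after compound exposure of the mec2-1 yeast strain, which is defective in DNA damage repair or cell cycle control.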

The nature of experiment [3]: NCI Yeast Anticancer Drug Screen. Data for the sgs1 mgt1 strain (AID 161).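 Further: 0% = growth of cultures given vehicle only.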 The conditions noted are these: S. cerevisiae sgs1 mgt1 strain, active compounds read high. In outline: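 Compounds are added to genetically altered yeast, and growth is compared with cultures given vehicle alone to give percent inhibition.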
Experiment [4] is described as follows: NCI Yeast Anticancer Drug Screen. Data for the cln2 rad14 strain (AID 165).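 Further: 0% = growth equal to vehicle treated cultures.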 The conditions noted are these: S. cerevisiae cln2 rad14 strain, active compounds read high. In outline: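 Growth inhibition, relative to vehicle-treated controls, is the read-out. The test organism is a yeast strain with defined genetic alterations, cln2 rad14.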
Experiment [5] can be described thus: NCI Yeast Anticancer Drug Screen. Data for the bub3 strain (AID 167). The conditions noted are these: S. cerevisiae bub3 mutant strain, active compounds read high. An outline of the steps:
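Inhibition values come from growth of compound-treated mutant yeast normalised to vehicle-treated controls.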

A short description of experiment [6]: NCI Yeast Anticancer Drug Screen. Data for the mlh1 rad18 strain (AID 175). The conditions noted are these: S. cerevisiae mlh1 rad18 strain growth inhibition, active compounds read high. An outline of the steps:
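Cells of a genetically altered yeast strain, deficient in DNA damage repair, were treated with compound. Their growth was then compared with that of vehicle-treated cultures to give inhibition.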

The mark [7] stands for this setting: at 5.0 µM (retest, dose inferred, filed as 0.5).
The mark [8] stands for this setting: at 50.0 µM (retest, dose inferred, filed as 5.0).

Each structure is given as a SMILES string. About 79,000 compounds went through this panel and 15% of them were active in at least one assay; those are over-represented in the sample as a whole. A number with no mark means an inactive call. Activity calls are given as the source filed them. No stated cut-off is given here; in the data, active means growth inhibition above about 70%; inactive means the rest.

On to `COc1cc(/C=C(\C)[N+](=O)[O-])cc(Br)c1O`, for which the growth inhibition in experiment [1] (setting [7]) is 0%; in experiment [1] (setting [8]), 61%; in experiment [1] (at 50.0 µM) it was 86.7% (active); in experiment [2] (setting [7]), 1%; in experiment [2] (setting [8]), 82% (active); in experiment [2] (at 50.0 µM), 90.8% (active). For the same compound, the growth inhibition in experiment [3] (setting [7]) is 8%; in experiment [3] (setting [8]) it was 91% (active); in experiment [3] (at 50.0 µM), 91% (active); in experiment [4] (setting [7]), 3%; in experiment [4] (setting [8]), 43%; in experiment [4] (at 50.0 µM), 53.5%. The growth inhibition in experiment [5] (setting [7]) was -3%; in experiment [5] (setting [8]) it was 54%; in experiment [5] (at 50.0 µM), 93% (active); in experiment [6] (setting [7]), 2%; in experiment [6] (setting [8]), 81% (active); in experiment [6] (at 50.0 µM) it was 98.7% (active).

For the compound `[C-]#[O+].[C-]#[O+].[Mo].c1ccc([PH+](CC[PH+](c2ccccc2)c2ccccc2)c2ccccc2)cc1.c1ccc([PH+](CC[PH+](c2ccccc2)c2ccccc2)c2ccccc2)cc1`, the growth inhibition is 0% in experiment [1] (setting [7]); 65% in experiment [1] (setting [8]); 2% in experiment [1] (at 50.0 µM); 2% in experiment [2] (setting [7]); 52% in experiment [2] (setting [8]); 59.3% in experiment [2] (at 50.0 µM). Further, the growth inhibition was -1% in experiment [3] (setting [7]); 41% in experiment [3] (setting [8]); 1.3% in experiment [3] (at 50.0 µM); -2% in experiment [4] (setting [7]); 71% (active) in experiment [4] (setting [8]); 2.55% in experiment [4] (at 50.0 µM). Further, the growth inhibition in experiment [5] (setting [7]) is 0%; in experiment [5] (setting [8]), 76% (active); in experiment [5] (at 50.0 µM), -1.85%; in experiment [6] (setting [7]), 4%; in experiment [6] (setting [8]), 80% (active); in experiment [6] (at 50.0 µM), -0.8%.

On to `COc1ccc(CN2CCCN(Cc3ccc(OC)cc3OC)C2c2ccc(N(CCCl)CCCl)cc2)c(OC)c1`, for which the growth inhibition in experiment [1] (setting [7]) was 2%; in experiment [1] (setting [8]) it was 49%; in experiment [1] (at 50.0 µM) it was 71% (active); in experiment [2] (setting [7]), -9%; in experiment [2] (setting [8]) it was 8%; in experiment [2] (at 50.0 µM), 22.8%. Also, the growth inhibition in experiment [3] (setting [7]) is -5%; in experiment [3] (setting [8]), 42%; in experiment [3] (at 50.0 µM) it was 60.8%; in experiment [4] (setting [7]) it was -8%; in experiment [4] (setting [8]) it was 43%; in experiment [4] (at 50.0 µM), 30.3%. The growth inhibition in experiment [5] (setting [7]) is -8%; in experiment [5] (setting [8]) it was -3%; in experiment [5] (at 50.0 µM) it was 5.25%; in experiment [6] (setting [7]), 55%; in experiment [6] (setting [8]), 95% (active); in experiment [6] (at 50.0 µM) it was 53.9%.

On to `C/C1=C\[C@H](C)C[C@H](C)OC(=O)C[C@H](c2ccc(O)cc2)NC(=O)[C@@H](Cc2c(Br)[nH]c3ccccc23)N(C)C(=O)[C@H](C)NC(=O)[C@@H](C)C1`, for which the growth inhibition is 67% in experiment [1] (setting [7]); 98% (active) in experiment [1] (setting [8]); 84.8% (active) in experiment [1] (at 50.0 µM); 88% (active) in experiment [2] (setting [7]); 99% (active) in experiment [2] (setting [8]); 81.3% (active) in experiment [2] (at 50.0 µM). The growth inhibition in experiment [3] (setting [7]) was 98% (active); in experiment [3] (setting [8]), 99% (active); in experiment [3] (at 50.0 µM), 88.7% (active); in experiment [4] (setting [7]) it was 97% (active); in experiment [4] (setting [8]), 99% (active); in experiment [4] (at 50.0 µM), 81.5% (active). For the same compound, the growth inhibition in experiment [5] (setting [7]) was 99% (active); in experiment [5] (setting [8]), 99% (active); in experiment [5] (at 50.0 µM), 77.1% (active); in experiment [6] (setting [7]), 82% (active); in experiment [6] (setting [8]) it was 98% (active); in experiment [6] (at 50.0 µM) it was 80% (active).

On to `COc1cc(/C=C/c2ccc(OC)c(O)c2)cc(OC)c1`, for which the growth inhibition in experiment [1] (setting [7]) was 0%; in experiment [1] (setting [8]), 96% (active); in experiment [1] (at 50.0 µM), 98.3% (active); in experiment [2] (setting [7]), -4%; in experiment [2] (setting [8]), 98% (active); in experiment [2] (at 50.0 µM), 99.2% (active). For the same compound, the growth inhibition was 5% in experiment [3] (setting [7]); 98% (active) in experiment [3] (setting [8]); 98.9% (active) in experiment [3] (at 50.0 µM); -14% in experiment [4] (setting [7]); 97% (active) in experiment [4] (setting [8]); 98.2% (active) in experiment [4] (at 50.0 µM). Moreover, the growth inhibition in experiment [5] (setting [7]) is -4%; in experiment [5] (setting [8]) it was 98% (active); in experiment [5] (at 50.0 µM), 98.2% (active); in experiment [6] (setting [7]), -3%; in experiment [6] (setting [8]), 97% (active); in experiment [6] (at 50.0 µM) it was 98.9% (active).

Take `CC(=N\O)/C(C)=N/O.CC(=N\O)/C(C)=N/O.CC(=N\O)/C(C)=N/O.CC(=N\O)/C(C)=N/O.[CH3-].[CH3-].[Co].[Co]`: the growth inhibition in experiment [1] (setting [7]) is 15%; in experiment [1] (setting [8]), 25%; in experiment [1] (at 50.0 µM) it was 46.5%; in experiment [2] (setting [7]) it was 8%; in experiment [2] (setting [8]) it was 17%; in experiment [2] (at 50.0 µM), 24.6%. Moreover, the growth inhibition in experiment [3] (setting [7]) is 21%; in experiment [3] (setting [8]), 18%; in experiment [3] (at 50.0 µM) it was 30.1%; in experiment [4] (setting [7]), 11%; in experiment [4] (setting [8]) it was 24%; in experiment [4] (at 50.0 µM), 2.8%. Also, the growth inhibition is -1% in experiment [5] (setting [7]); 13% in experiment [5] (setting [8]); -12.7% in experiment [5] (at 50.0 µM); 14% in experiment [6] (setting [7]); 39% in experiment [6] (setting [8]); 63.6% in experiment [6] (at 50.0 µM).

In the case of `C/C(=N\N=C(/[Se])N1CCC(C)CC1)c1ccccn1`, the growth inhibition is 27% in experiment [1] (setting [7]); 94% (active) in experiment [1] (setting [8]); 94.5% (active) in experiment [1] (at 50.0 µM); 24% in experiment [2] (setting [7]); 91% (active) in experiment [2] (setting [8]); 96% (active) in experiment [2] (at 50.0 µM). Also, the growth inhibition was 9% in experiment [3] (setting [7]); 71% (active) in experiment [3] (setting [8]); 99.2% (active) in experiment [3] (at 50.0 µM); 4% in experiment [4] (setting [7]); -9% in experiment [4] (setting [8]); 47% in experiment [4] (at 50.0 µM). The growth inhibition in experiment [5] (setting [7]) was 6%; in experiment [5] (setting [8]), 20%; in experiment [5] (at 50.0 µM), 84.5% (active); in experiment [6] (setting [7]), 4%; in experiment [6] (setting [8]), 76% (active); in experiment [6] (at 50.0 µM) it was 98% (active).

Regarding `Cc1cc([N+](=O)[O-])c2ccccc2[n+]1[O-]`, the growth inhibition in experiment [1] (setting [7]) is 99% (active); in experiment [1] (setting [8]) it was 99% (active); in experiment [1] (at 50.0 µM), 99.1% (active); in experiment [2] (setting [7]) it was 100% (active); in experiment [2] (setting [8]), 100% (active); in experiment [2] (at 50.0 µM) it was 99.5% (active). The growth inhibition in experiment [3] (setting [7]) is 99% (active); in experiment [3] (setting [8]), 99% (active); in experiment [3] (at 50.0 µM), 48.6%; in experiment [4] (setting [7]) it was 100% (active); in experiment [4] (setting [8]), 100% (active); in experiment [4] (at 50.0 µM), 58.4%. In addition, the growth inhibition in experiment [5] (setting [7]) is 99% (active); in experiment [5] (setting [8]) it was 99% (active); in experiment [5] (at 50.0 µM) it was 99.2% (active); in experiment [6] (setting [7]), 100% (active); in experiment [6] (setting [8]), 100% (active); in experiment [6] (at 50.0 µM) it was 49.8%.

`Cc1cc[n+](C2C(=O)c3ccccc3C(=O)C2Nc2cc(Cl)ccc2Cl)cc1` (configuration not stated): the growth inhibition in experiment [1] (setting [7]) was 19%; in experiment [1] (setting [8]), 96% (active); in experiment [1] (at 50.0 µM), 96.8% (active); in experiment [2] (setting [7]), 11%; in experiment [2] (setting [8]) it was 98% (active); in experiment [2] (at 50.0 µM), 98.8% (active). Also, the growth inhibition is 11% in experiment [3] (setting [7]); 99% (active) in experiment [3] (setting [8]); 78.9% (active) in experiment [3] (at 50.0 µM); 5% in experiment [4] (setting [7]); 95% (active) in experiment [4] (setting [8]); 66.2% in experiment [4] (at 50.0 µM). Moreover, the growth inhibition is 15% in experiment [5] (setting [7]); 98% (active) in experiment [5] (setting [8]); 98.5% (active) in experiment [5] (at 50.0 µM); 12% in experiment [6] (setting [7]); 98% (active) in experiment [6] (setting [8]); 94.5% (active) in experiment [6] (at 50.0 µM).

Values taken from PubChem BioAssay (NCI).
